Experiment [1] in a line: qHTS of pediatric cancer cell lines to identify multiple opportunities for drug repurposing: Confirmatory screen for Rh41 cells (AID 1347123). Further: nearly all actives have a fitted effect of over 60% in size. Further: potency means the concentration at half of the fitted maximal effect. Put shortly: (§1)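 Viability after 48 h compound treatment at 37C, 500-1,000 cells/well, read as ATP luminescence with CellTiter-Glo. Primary screens used 11-point (MIPE, 0.78 nM-46 µM) or 8-point (NPC, 0.59 nM-46 µM) final concentrations; follow-up screens used 11-point dilutions.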

Experiment [2] can be described thus: qHTS of pediatric cancer cell lines to identify multiple opportunities for drug repurposing: Confirmatory screen for RD cells (AID 1347124).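 Further: cells exposed to compound for 48 h before viability readout; nearly all actives have a fitted effect of over 65% in size.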 Further: potency means the concentration at half of the fitted maximal effect. In outline:
as §1

The nature of experiment [3]: qHTS of pediatric cancer cell lines to identify multiple opportunities for drug repurposing: Confirmatory screen for Rh18 cells (AID 1347125). Further: nearly all actives have a fitted effect of over 55% in size. Further: potency means the concentration at half of the fitted maximal effect. Put shortly:
as §1

Experiment [4] is described as follows: qHTS of pediatric cancer cell lines to identify multiple opportunities for drug repurposing: Confirmatory screen for Rh30 cells (AID 1347126). Further: nearly all actives have a fitted effect of over 55% in size. Further: potency means the concentration at half of the fitted maximal effect. In outline:
as §1

Experiment [5] can be described thus: qHTS of pediatric cancer cell lines to identify multiple opportunities for drug repurposing: Confirmatory screen for Saos-2 cells (AID 1347127). Further: nearly all actives have a fitted effect of over 60% in size. Further: potency means the concentration at half of the fitted maximal effect. Put shortly:
as §1

Experiment [6] can be described thus: qHTS of pediatric cancer cell lines to identify multiple opportunities for drug repurposing: Confirmatory screen for SK-N-SH cells (AID 1347129).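 Further: cells exposed to compound for 48 h before viability read; nearly all actives have a fitted effect of over 60% in size.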 Further: potency means the concentration at half of the fitted maximal effect. Put shortly: as §1
Experiment [7] relates to Zika virus NS2B-NS3 protease. Put plainly: Primary screen GU AMC qHTS for Zika virus inhibitors (AID 1347154). Further: nearly all actives have a fitted effect of over 70% in size. In outline: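 Unlinked Zika NS2B hydrophilic domain–NS3 protease complex at 25 nM in 10 mM Tris-HCl pH 8.0, 0.01% Tween 20, with an AMC peptide substrate. Fluorescence change (340/450 nm) over 15 min at room temperature, normalized to controls, fitted to 4-parameter Hill.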

The target in experiment [8] is N-terminal Xaa-Pro-Lys N-methyltransferase 1 (Homo sapiens) (UniProt Q9BV86). Put plainly: qHTS Assay for Inhibitors of N-terminal methyltransferase 1 (NTMT1): LOPAC validation of the NTMT1 SAHH-coupled ThioGlo3 Assay (AID 1347143).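 Further: SAH from peptide methylation measured as thiol fluorescence via SAHH coupling and ThioGlo3; nearly all actives have a fitted effect of over 70% in size.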 Further: potency means the concentration at half of the fitted maximal effect. Put shortly: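 Steps: dispense 125nM NTMT1; pin-transfer test compounds at several concentrations, with 1uM RCC1-6 peptide as control; incubate 1 min; start with reagent holding 100uM SAM, 10uM SAHH, 15uM ThioGlo3; read at 0 and 30 min.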

In experiment [9] the test system is Zika virus NS2B-NS3 protease (unlinked complex). Put plainly: Primary screen GU Rhodamine qHTS for Zika virus inhibitors: Unlinked NS2B-NS3 protease assay (AID 1347159). Further: nearly all actives have a fitted effect of over 60% in size. Put shortly: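 Enzyme 25 nM in Tris-HCl pH 8.0 + 0.01% Tween 20; compounds up to 114 microM, 15 min RT dark; + Rhod110 substrate 1.5 microM; read t0 and 15 min; delta fluorescence → % inhibition → 4-parameter Hill fit.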

The target of experiment [10] is Lysine-specific demethylase 5B (Homo sapiens) (UniProt Q9UGL1). Put plainly: Optimization screen for KDM5B Histone Demethylases FDH coupled qHTS against the LOPAC library (AID 1347166). Put shortly: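 KDM5BDeltaAP (200nM final) in 50mM HEPES pH 7.5, 0.01% Tween-20 was preincubated with compound for 10 min at room temperature. A substrate mix of 12.5uM H3K4Me3, 25uM a-ketoglutarate, ascorbate, Fe2+, NAD+ and formaldehyde dehydrogenase was then added. NADH fluorescence (340/450 nm) was read initially and after 30 min.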

The target of another experiment is Furin (Homo sapiens) (UniProt P09958). Kind of experiment: Furin counterscreen qHTS for Zika virus inhibitors (AID 1347149).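 Further: purified recombinant full-length human furin enzyme at 5 nM; fluorescence gain from furin cutting a BOC-RVRR-AMC peptide substrate over 15 min; top concentration of the series differs between compounds; nearly all actives have a fitted effect of over 70% in size.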 Put shortly:
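Counterscreen measures cleavage of 2 microM BOC-RVRR-AMC, below its ~15 microM Km, by 5 nM full-length human furin at pH 7.0 after a 15-min compound preincubation. Inhibition derives from the 15-min fluorescence increase at 37C.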

A short description of experiment [11]: Vero cells viability qHTS for Zika virus inhibitors (AID 1347167). In outline: (§2)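 qHTS titration; 24-48 h compound exposure, 37 degrees C/5% CO2; DMEM, 4% FBS; CellTiter Glo ATP luminescence.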
Experiment [12] can be described thus: HepG2 cells viability qHTS for Zika virus inhibitors (AID 1347168). Further: potency means the concentration at half of the fitted maximal effect. In outline: as §2

Each structure is given as a SMILES string. Several values for one entry are separate records, joined by “and”; a condition that tells them apart may be missing. Equal entries are not always repeated. Results filed as inconclusive are left out. Activity calls are given as the source filed them. The call rests on the fitted dose curve; in most records, active means well fitted curve in the direction sought with a large enough effect; inconclusive means small, poorly fitted or top-dose-only effect, or another doubt; inactive means no such curve, though single readings can be large; an effect the other way counts as inactive or inconclusive. Non-standard residues stand in square brackets, D forms with d. Residues, ends and D or L forms follow the SMILES beside them. *: point of attachment. Sta = CC(C)C[C@H](N)[C@@H](O)CC(=O)O; Isovaleryl = CC(C)CC(=O)*

Chain of Lysine-specific demethylase 5B (Homo sapiens) (Q9UGL1 whole entry, looked up): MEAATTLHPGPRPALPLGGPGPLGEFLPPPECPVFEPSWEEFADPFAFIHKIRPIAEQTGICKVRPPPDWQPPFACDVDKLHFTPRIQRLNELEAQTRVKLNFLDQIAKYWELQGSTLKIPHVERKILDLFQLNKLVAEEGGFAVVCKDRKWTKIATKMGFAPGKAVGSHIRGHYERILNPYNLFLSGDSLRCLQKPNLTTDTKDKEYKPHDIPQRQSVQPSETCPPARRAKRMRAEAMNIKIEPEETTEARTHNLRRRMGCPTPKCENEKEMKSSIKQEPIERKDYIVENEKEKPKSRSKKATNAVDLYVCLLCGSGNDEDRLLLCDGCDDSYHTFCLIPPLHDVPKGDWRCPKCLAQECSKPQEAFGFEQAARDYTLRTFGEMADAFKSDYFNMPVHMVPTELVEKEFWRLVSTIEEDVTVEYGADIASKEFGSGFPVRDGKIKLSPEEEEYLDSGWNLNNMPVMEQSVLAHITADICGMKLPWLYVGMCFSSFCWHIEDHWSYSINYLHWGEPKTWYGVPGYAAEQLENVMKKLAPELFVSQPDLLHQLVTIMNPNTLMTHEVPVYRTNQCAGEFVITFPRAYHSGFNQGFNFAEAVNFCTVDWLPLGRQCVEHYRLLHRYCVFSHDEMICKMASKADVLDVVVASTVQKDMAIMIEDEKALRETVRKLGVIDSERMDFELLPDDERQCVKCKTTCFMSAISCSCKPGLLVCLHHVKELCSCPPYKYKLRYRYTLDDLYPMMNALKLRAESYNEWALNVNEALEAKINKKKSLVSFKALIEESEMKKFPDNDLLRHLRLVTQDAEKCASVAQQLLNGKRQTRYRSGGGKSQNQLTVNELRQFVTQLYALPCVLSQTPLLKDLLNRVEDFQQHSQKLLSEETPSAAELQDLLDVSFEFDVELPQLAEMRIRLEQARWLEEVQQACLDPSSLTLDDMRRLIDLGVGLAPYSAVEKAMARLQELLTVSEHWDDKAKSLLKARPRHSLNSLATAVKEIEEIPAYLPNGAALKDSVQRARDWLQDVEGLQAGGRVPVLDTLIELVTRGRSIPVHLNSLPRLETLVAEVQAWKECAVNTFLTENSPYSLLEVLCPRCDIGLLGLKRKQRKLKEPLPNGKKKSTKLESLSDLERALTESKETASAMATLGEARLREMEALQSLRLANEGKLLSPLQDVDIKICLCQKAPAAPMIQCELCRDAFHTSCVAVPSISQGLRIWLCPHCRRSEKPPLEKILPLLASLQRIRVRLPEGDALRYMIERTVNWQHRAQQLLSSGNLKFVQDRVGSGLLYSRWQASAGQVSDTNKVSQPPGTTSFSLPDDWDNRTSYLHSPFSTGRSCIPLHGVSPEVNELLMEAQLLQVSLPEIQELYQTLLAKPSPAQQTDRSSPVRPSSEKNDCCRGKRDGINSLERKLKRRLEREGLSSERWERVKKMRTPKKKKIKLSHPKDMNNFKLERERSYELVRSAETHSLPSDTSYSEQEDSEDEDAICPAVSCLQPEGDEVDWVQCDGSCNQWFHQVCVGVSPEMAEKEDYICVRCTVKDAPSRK
Chain of N-terminal Xaa-Pro-Lys N-methyltransferase 1 (Homo sapiens) (Q9BV86 whole entry, looked up): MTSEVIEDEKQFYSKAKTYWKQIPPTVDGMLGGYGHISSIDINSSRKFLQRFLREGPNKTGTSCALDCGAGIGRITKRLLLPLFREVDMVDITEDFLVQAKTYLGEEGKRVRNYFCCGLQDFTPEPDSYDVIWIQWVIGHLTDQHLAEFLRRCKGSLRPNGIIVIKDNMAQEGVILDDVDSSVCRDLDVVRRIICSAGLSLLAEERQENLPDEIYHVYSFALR
Chain of Furin (Homo sapiens) (P09958 whole entry, looked up): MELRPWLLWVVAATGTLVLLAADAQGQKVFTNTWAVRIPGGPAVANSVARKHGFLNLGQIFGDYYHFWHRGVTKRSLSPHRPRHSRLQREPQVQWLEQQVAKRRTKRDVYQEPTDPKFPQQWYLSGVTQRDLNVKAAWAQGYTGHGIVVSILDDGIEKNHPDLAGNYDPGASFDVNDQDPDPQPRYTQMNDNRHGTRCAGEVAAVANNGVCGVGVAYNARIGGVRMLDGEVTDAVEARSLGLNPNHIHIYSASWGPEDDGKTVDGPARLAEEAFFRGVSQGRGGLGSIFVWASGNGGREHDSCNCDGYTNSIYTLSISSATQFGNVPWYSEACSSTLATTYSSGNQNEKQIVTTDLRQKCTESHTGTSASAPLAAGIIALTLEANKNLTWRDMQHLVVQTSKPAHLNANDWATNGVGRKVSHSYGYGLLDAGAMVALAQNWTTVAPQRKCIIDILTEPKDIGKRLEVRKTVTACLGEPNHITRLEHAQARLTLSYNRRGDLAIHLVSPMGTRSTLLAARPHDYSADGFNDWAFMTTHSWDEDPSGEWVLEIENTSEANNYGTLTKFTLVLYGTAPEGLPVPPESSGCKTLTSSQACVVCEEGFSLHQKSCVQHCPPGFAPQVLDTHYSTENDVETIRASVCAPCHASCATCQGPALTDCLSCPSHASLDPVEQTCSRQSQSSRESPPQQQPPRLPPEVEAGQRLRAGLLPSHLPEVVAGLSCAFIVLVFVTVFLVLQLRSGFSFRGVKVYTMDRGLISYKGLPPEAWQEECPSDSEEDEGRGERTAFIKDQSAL

As to `Nc1ncn([C@H]2C[C@H](O)[C@@H](CO)O2)c(=O)n1`, the Potency result in experiment [1], in experiment [2], in experiment [3], in experiment [4], in experiment [5] and in experiment [6] was “inactive” each time. Also, the Potency entry in [7] was “inactive”.

Take `CC(C)CC(=O)N[C@H](C(=O)N[C@H](C(=O)N[C@@H](CC(C)C)[C@@H](O)CC(=O)N[C@@H](C)C(=O)N[C@@H](CC(C)C)[C@@H](O)CC(=O)O)C(C)C)C(C)C` (Isovaleryl-VV[Sta]A[Sta]-OH): the Potency result in experiment [6] and in experiment [7] was “inactive” each time.

For the compound `O=C1c2c(O)cc(O)cc2OC(c2ccc(O)c(O)c2)C1O` (centres undefined), the Potency entry in experiment [1], in [2], in [3], in experiment [4], in experiment [5] and in experiment [6] was “inactive” in each case. Moreover, the Potency in experiment [8] was 25100 nM (active).

For `c1cnc2cc3c(cc2n1)C1CNCC3C1`, the Potency entry in experiment [1], in [2], in [6], in experiment [7] and in experiment [9] was “inactive” throughout.

Take `CC(=O)O[C@H]1C(=O)[C@@]2(C)C([C@H](OC(=O)c3ccccc3)[C@]3(O)C[C@H](OC(=O)[C@H](O)[C@@H](NC(=O)c4ccccc4)c4ccccc4)C(C)=C1C3(C)C)[C@]1(OC(C)=O)CO[C@@H]1C[C@@H]2O` (some centres undefined): the Potency in experiment [1] was 10.4 nM (active); in experiment [5] it was 23.3 nM (active). Further, the Potency entry in experiment [4], in [7] and in experiment [9] was “inactive” throughout. For the same compound, the compound was classed as inactive in [10].

Take `Nc1nc(OCc2ccccc2)c2[nH]cnc2n1`: the Potency entry in experiment [1], in [2], in experiment [3], in [4], in experiment [5] and in [6] was “inactive” each time. For the same compound, the Potency entry in [8] and in experiment [7] was “inactive” throughout. Also, the result in [10] was inactive.

Take `CCCOc1ccc2nc(NC(=O)OC)[nH]c2c1`: the figures for the Potency in experiment [2] and in experiment [5] were 1.65 µM (active) and 827 nM (active), respectively. In addition, the Potency result in experiment [3] and in experiment [7] was “inactive” in each case.

Consider `Cc1cc(C2CCCCC2)n(O)c(=O)c1`, for which the Potency in [4] is 8270 nM (active); in experiment [6], 2350 nM (active). The Potency entry in experiment [7] was “inactive”.

With `CC(S)C(=O)NCC(=O)O` (centres undefined), the Potency entry in experiment [3], in [5], in [6] and in [7] was “inactive” throughout. In experiment [4], the Potency is 10400 nM (active).

In the case of `Cc1ccc(Nc2nccc(N(C)c3ccc4c(C)n(C)nc4c3)n2)cc1S(N)(=O)=O`, the Potency is 10400 nM (active) in [1] and 18700 nM (active) in experiment [6]. The Potency entry in [2], in experiment [7] and in experiment [9] was “inactive” in each case.

As for `CC[C@]1(O)C[C@H]2CN(CCc3c([nH]c4ccccc34)[C@@](C(=O)OC)(c3cc4c(cc3OC)N(C=O)[C@H]3[C@@](O)(C(=O)OC)[C@H](OC(C)=O)[C@]5(CC)C=CCN6CC[C@]43[C@@H]65)C2)C1`, the Potency is 23.3 nM (active) and 18.5 nM (active) in experiment [1]; 52.2 nM (active) and 147 nM (active) in experiment [2]; 8.3 nM (active) and 165 nM (active) in [5]. The Potency entry in experiment [3] and in experiment [7] was “inactive” throughout.

Consider `CC(C)C[C@H](NC(=O)[C@H](Cc1ccccc1)NC(=O)c1cnccn1)B(O)O`, for which the Potency was 16.5 nM (active) in experiment [1]; 0.0414 µM (active) in experiment [2]; 46.5 nM (active) in [3]; 233 nM (active) in experiment [4]; 208 nM (active) in experiment [5]; 33.2 nM (active) in [6]. Besides, the Potency in experiment [12] is 46.6 nM (active). Also, the Potency result (with Furin (Homo sapiens); in experiment [7]; in [9]; in experiment [11]) was “inactive” each time.

Values taken from PubChem BioAssay (NCATS).
